Test results published in paper PMC4336329 (PLoS ONE, 2015).
Hit rate of the full screen: of about 310,000 compounds, about 14,000 (4.5%) showed an effect of 50% or more. Effects have a minus sign here. The full list was thinned out, with strong results kept by preference.

target: human ether-à-go-go-related gene (hERG) potassium channel (human, UniProt Q12809); experiment: primary screen, population patch clamp on CHO cells stably expressing hERG; higher = less effect of the substance
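Further: peak tail current of the secondary pulse compared with the same well before compound.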

Sequence of human ether-à-go-go-related gene (hERG) potassium channel (Q12809 whole entry, looked up): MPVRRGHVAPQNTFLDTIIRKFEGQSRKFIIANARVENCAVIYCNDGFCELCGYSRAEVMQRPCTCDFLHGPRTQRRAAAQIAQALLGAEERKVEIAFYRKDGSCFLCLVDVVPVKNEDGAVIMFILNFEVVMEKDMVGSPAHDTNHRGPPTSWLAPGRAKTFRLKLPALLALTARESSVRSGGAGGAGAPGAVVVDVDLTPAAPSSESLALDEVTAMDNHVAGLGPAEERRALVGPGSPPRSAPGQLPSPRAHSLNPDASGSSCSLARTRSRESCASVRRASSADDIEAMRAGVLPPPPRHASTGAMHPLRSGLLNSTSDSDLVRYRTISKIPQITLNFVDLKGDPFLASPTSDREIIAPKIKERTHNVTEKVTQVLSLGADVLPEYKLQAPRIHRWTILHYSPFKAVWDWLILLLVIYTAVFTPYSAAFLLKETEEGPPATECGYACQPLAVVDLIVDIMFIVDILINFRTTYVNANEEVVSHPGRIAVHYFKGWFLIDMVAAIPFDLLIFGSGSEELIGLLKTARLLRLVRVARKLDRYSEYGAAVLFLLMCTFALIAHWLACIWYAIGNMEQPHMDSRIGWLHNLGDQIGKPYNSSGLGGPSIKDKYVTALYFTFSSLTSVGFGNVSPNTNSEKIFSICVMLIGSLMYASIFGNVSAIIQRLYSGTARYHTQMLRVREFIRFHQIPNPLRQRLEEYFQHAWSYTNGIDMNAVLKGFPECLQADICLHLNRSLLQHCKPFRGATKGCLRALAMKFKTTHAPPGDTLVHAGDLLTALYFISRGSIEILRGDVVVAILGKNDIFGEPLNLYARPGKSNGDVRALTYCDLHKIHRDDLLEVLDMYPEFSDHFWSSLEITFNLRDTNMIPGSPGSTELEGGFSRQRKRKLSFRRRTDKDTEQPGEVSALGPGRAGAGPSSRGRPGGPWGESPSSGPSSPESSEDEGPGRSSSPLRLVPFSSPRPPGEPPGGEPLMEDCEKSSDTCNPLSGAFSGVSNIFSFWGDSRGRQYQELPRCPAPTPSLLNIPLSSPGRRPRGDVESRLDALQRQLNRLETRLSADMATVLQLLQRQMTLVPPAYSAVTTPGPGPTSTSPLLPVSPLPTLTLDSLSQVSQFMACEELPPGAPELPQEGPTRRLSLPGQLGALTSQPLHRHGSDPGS

Point of comparison: `CC(=O)N1Cc2ccccc2CC1C(=O)O` (centres unmarked), “hERG current change (%, negative = inhibition) at 10uM” value -7.43%. Against it:
- Cn1nc(-c2ccc(NCCO)c([N+](=O)[O-])c2)c2ccccc2c1=O — higher, -2.29%
- O=C(c1ccccc1Cl)N(Cc1ccc(Cl)c(Cl)c1)N1C(=O)CCCC1=O — higher, -6.37%
- CC(=O)Nc1ccc(NC(=O)C(C)Oc2ccccc2C(=O)NCc2ccccc2)cc1 (centres unmarked) — lower, -46.9%
- COc1ccc(OC2CCN(S(=O)(=O)c3ccc(C(C)=O)cc3)CC2)cc1 — lower, -19.7%
- COc1ccccc1NC(=O)c1nnn(Cc2ccccc2)c1NC(C)=O — higher, 2.36%
- COc1ccc(Cl)cc1NC(=O)CN1CCN(Cc2ccccc2)CC1 — lower, -68.9%
- COc1ccc(Cl)cc1NC(=O)CCN1CCN(c2ccccc2C)CC1 — higher, 6.79%
- COc1ccccc1NC(=O)c1nnn(Cc2ccccc2)c1NC(=O)C(F)(F)F — lower, -53%
- COc1ccc(Cl)cc1NC(=O)CN1CCCC1.Cl — higher, 5.1%
- COc1ccc(Cl)cc1NC(=O)CN1CCCCCC1 — lower, -8.36%
- COc1ccc(OC)c(NC(=O)CCN2CCN(Cc3ccccc3)CC2)c1.Cl — lower, -32.9%
- O=C(Nc1ccccc1)c1nnn(Cc2ccccc2)c1NC(=O)C(F)(F)F — lower, -7.45%
- COc1ccc(Cl)cc1NC(=O)CCN1CCN(Cc2ccccc2)CC1 — lower, -64.6%
- COc1ccc(CCN=C(N)NS(=O)(=O)c2cc(F)ccc2F)cc1 — lower, -17.2%
- N/C(Cc1ccc([N+](=O)[O-])cc1)=N\OC(=O)COc1ccccc1Cl — lower, -21.2%
- O=C(c1ccccc1)N1CN2CN(C(=O)c3ccccc3)CC([N+](=O)[O-])(C2)C1 — higher, 21.8%
- COc1cccc(-n2c(SCC(=O)NC(C)(C)C)nnc2-c2ccoc2C)c1 — lower, -64.5%
- COc1cccc(NC(=O)CSc2nnc(-c3ccoc3C)n2CC2CCCO2)c1 (centres unmarked) — higher, -1.09%
- COc1cccc(NC(=O)CSc2nnc(-c3ccoc3C)n2C)c1 — higher, 4.35%
- COc1ccc(-n2c(SCC(=O)Nc3ccccc3)nnc2-c2ccoc2C)cc1 — lower, -71.8%
- CCOc1ccccc1-n1c(SCC(=O)NC(C)(C)C)nnc1-c1ccoc1C — higher, 1.75%
- Cc1occc1-c1nnc(SCC(=O)NCCc2ccccc2)o1 — lower, -11.5%
- COc1cccc(NC(=O)CSc2nnc(-c3ccoc3C)n2-c2ccccc2)c1 — lower, -85.7%
- CCn1c(SCC(=O)NC(C)(C)C)nnc1-c1ccoc1C — lower, -18.5%
- COc1cccc(-n2nnnc2SCC(=O)NCCc2ccccc2)c1 — lower, -20.8%
- COC(=O)CSc1nnc(-c2ccoc2C)n1-c1ccc(OC)cc1 — lower, -18.3%
- COc1ccc(-n2c(SCC(=O)Nc3cccc(C(=O)O)c3)nnc2-c2ccco2)cc1 — higher, 17.7%
- COc1cccc(-n2c(SCC(=O)NCCc3ccccc3)nnc2-c2ccoc2C)c1 — lower, -76.8%
- CN(CC(=O)Nc1cccc(F)c1)C(=O)CCC1CCCCC1 — higher, 17.7%
- COC(=O)C(=NNc1c(C)n(C)n(-c2ccccc2)c1=O)C(=O)OC — higher, 9.93%
- COc1ccccc1NC(=O)c1cc(OC)c(OC)cc1[N+](=O)[O-] — higher, 4.44%
- COc1ccc(N(C)S(=O)(=O)c2ccc3c(c2)CCC(=O)N3)cc1 — lower, -9.5%
- CN(C)c1ccc(/C=C(\C#N)c2ccccn2)cc1 — higher, -6.97%
- CN(C)CCOc1cc(Cl)cc(Cl)c1 — higher, 7.27%
- CCOC(CNc1cc(C)nc2c(-c3ccccc3OC)c(C)nn12)OCC — higher, 8.64%
- COC(=O)c1ccc(NC(=O)CSc2nnc(C)n2-c2ccccc2)cc1 — higher, -2.35%
- Cc1n[nH]c(=S)n1/N=C/c1ccc(Br)o1 — higher, 12.5%
- COc1ccc(CN2CCCN(S(=O)(=O)c3ccc(Br)cc3)CC2)cc1 — lower, -74.4%
- COc1cccc(CN2CCCN(S(=O)(=O)c3ccc(Br)cc3)CC2)c1 — lower, -58.6%
- O=S(=O)(c1ccc(Br)cc1)N1CCCN(Cc2cccc(F)c2)CC1 — lower, -17.9%
- COc1ccc(S(=O)(=O)N2CCCN(Cc3cccc(F)c3)CC2)cc1 — lower, -44.6%
- COc1ccc(S(=O)(=O)N2CCN(Cc3ccc(Cl)cc3)CC2)cc1 — lower, -10.8%
- COc1cccc(CN2CCN(S(=O)(=O)c3ccc(Br)cc3)CC2)c1 — lower, -29.4%
- COc1ccc(N2CSC3=C(C#N)C(c4ccc(OC)c(OC)c4)CC(=O)N3C2)c(OC)c1 (centres unmarked) — lower, -47.5%
- COc1ccc(N2C(=O)c3ccc(NC(C)=O)cc3C2=O)cc1 — higher, 20.2%
- CC(CC1CC(C)(C)OC1=O)C(=O)Nc1ccc([N+](=O)[O-])cc1 (centres unmarked) — lower, -51.4%
- CC1(C)CC(CC(=O)NC(=S)Nc2ccc([N+](=O)[O-])cc2)C(=O)O1 (centres unmarked) — lower, -21.2%
- CC1(C)CC(CC(=O)Nc2ccc([N+](=O)[O-])cc2)C(=O)O1 (centres unmarked) — lower, -22.5%
- COc1ccc(C)cc1NC(=O)CSCc1ccccc1C — higher, -4%
- COc1ccc(CSC2=NCCN2)cc1Cl.Cl — lower, -18.2%
- Cl.Clc1ccc(CSC2=NCCCN2)cc1Cl — lower, -18.2%
- CCCCCOc1ccc(CSC2=NCCN2)cc1[N+](=O)[O-] — lower, -80.2%
- COc1ccc(CSc2n[nH]c(C)n2)cc1[N+](=O)[O-] — higher, 26.2%
- Br.N#Cc1ccc(CSC2=NCCN2)cc1 — higher, -4.5%
- COc1ccc(CSc2nc(C)[nH]c2[N+](=O)[O-])cc1[N+](=O)[O-] — higher, 4.63%
- COc1ccc(CSc2cccc3cccnc23)cc1[N+](=O)[O-] — higher, 1.59%
- CCCCOc1ccc(CSc2nnc(C)n2N)cc1[N+](=O)[O-] — lower, -31.5%
- CCCOc1ccc(CSC2=NCCN2)cc1[N+](=O)[O-] — lower, -66.7%
- CCCCOc1ccc(CSC2=NCCN2)cc1[N+](=O)[O-].Cl — lower, -68.7%
- CCOc1ccc(CSC2=NCCN2)cc1Cl.Cl — lower, -50.9%
- COc1ccc(CSC2=NCCN2)cc1Br — higher, 1.43%
- CC(Oc1ccc(Cl)cc1)C(=O)NCCCn1ccnc1 (centres unmarked) — higher, -7.09%
- Cc1csc(NC(=O)CN2CCCCCC2)n1.O=C(O)C(=O)O — higher, 14.3%
- Cc1cc(C)c2cc(C(=O)Nc3ccc4c(c3)OCO4)[nH]c2c1 — higher, 16.2%
- CCOc1ccc2c(C)c(C(=O)O)oc2c1OCC — higher, 16.5%
- NS(=O)(=O)c1cccc(NC(=O)CC2(CC(=O)O)CCCC2)c1 — higher, 33.9%
- CSc1nc(Cc2ccc(Cl)cc2)nc2ccccc12 — lower, -16.7%
- Br.O=[N+]([O-])c1ccc(CSC2=NCCN2)cc1 — lower, -15.3%
- CCOc1ccc(CSC2=NCCN2)cc1[N+](=O)[O-].Cl — lower, -83.5%
- COc1ccc(CSc2ncn[nH]2)cc1[N+](=O)[O-] — higher, 2.83%
- Cc1ccc(-n2c(C)nnc2SCC(=O)N2CCOCC2)cc1 — higher, 21.9%
- CSCCCNC(=S)Nc1cccc(S(=O)(=O)NC2=NCCC2)c1 — higher, 32.8%
- CSc1ccccc1OCc1cc(C(=O)NCCn2nc(C)cc2C)no1 — higher, -0.00922%
- O=S(=O)(Nc1nc2ccccc2nc1NCC1CCCO1)c1ccccc1 (centres unmarked) — higher, 2.43%
- CCOC(=O)C1(Cc2ccccc2C(F)(F)F)CCN(C(C)CCn2cccn2)CC1 (centres unmarked) — lower, -65.6%
- CCOC(=O)C1(Cc2ccccc2C(F)(F)F)CCN(C2CCN(C(C)=O)CC2)CC1 — lower, -18.6%
- CCOC(=O)C1(Cc2ccccc2C(F)(F)F)CCN(C(=O)c2cc(C)n(C)n2)CC1 — lower, -22.6%
- CCOC(=O)C1(Cc2ccccc2C(F)(F)F)CCN(Cc2ccon2)CC1 — higher, -2.88%
- CCOC(=O)C1(Cc2ccccc2C(F)(F)F)CCN(CCCn2cccn2)CC1 — lower, -82.1%
- CCOC(=O)C1(Cc2ccccc2C(F)(F)F)CCN(C2CCN(C(C)C)CC2)CC1 — lower, -36.6%
- CCOC(=O)C1(Cc2ccccc2C(F)(F)F)CCN(C(=O)c2cc(C(C)=O)n[nH]2)CC1 — lower, -57.2%
- CCOC(=O)C1(Cc2ccccc2C(F)(F)F)CCN(CC(O)CO)CC1 (centres unmarked) — higher, -3.71%
- CCOC(=O)C1(Cc2ccccc2C(F)(F)F)CCN(C(C)CSC)CC1 (centres unmarked) — lower, -48.2%
- COc1cccc2cc(C(=O)NCc3ccccc3Br)c(=O)oc12 — higher, 19%
- CN(Cc1ccc(C(F)(F)F)cc1)C(=O)c1ccc(Oc2ccccc2)cc1 — higher, 13.1%
- Cc1ccc(S(=O)(=O)Nc2ccccc2)cc1C(=O)N1CCCC1 — higher, -4.95%
- Cc1nonc1NC(=O)CSc1nc2ccc(Cl)cc2[nH]1 — higher, 3.09%
- Cc1sc(NC(=O)Cn2[nH]c(=O)c3ccccc3c2=O)nc1-c1ccccc1 — higher, 11.6%
- CCOC(=O)N1CCC(N2C(=O)c3ccccc3C2Nc2ccc(S(=O)(=O)N(CC)CC)cc2)CC1 (centres unmarked) — lower, -62.6%
- CCOC(=O)N1CCC(N2C(=O)c3ccccc3C2Nc2cccnc2)CC1 (centres unmarked) — higher, 1.81%
- CCOC(=O)N1CCC(N2C(=O)c3ccccc3C2Nc2ccc(C)cc2)CC1 (centres unmarked) — lower, -32.8%
- CCOC(=O)N1CCC(N2C(=O)c3ccccc3C2Nc2cc(Cl)c(OC)cc2OC)CC1 (centres unmarked) — lower, -45.5%
- CCOC(=O)N1CCC(N2C(=O)c3ccccc3C2Nc2ccc(S(=O)(=O)N3CCCCC3)cc2)CC1 (centres unmarked) — lower, -58%
- CCOC(=O)N1CCC(N2C(=O)c3ccccc3C2Nc2ccc(S(=O)(=O)N3CCOCC3)cc2)CC1 (centres unmarked) — lower, -16.7%
